Laboratory results from PubChem BioAssay (NCATS).
Several values for one entry are separate records, joined by “and”; a condition that tells them apart may be missing. Equal values may be shown once. Records with an inconclusive call do not appear. Some structures have more than one record in an assay (separate samples or runs), and their calls can disagree. A number with no mark means an inactive call. Some of the results follow. A call without a number means that no potency is given here. Activity calls are given as the source filed them. Unless noted, calls come from the whole dose curve; as a rule, active = well fitted curve in the direction sought with a large enough effect; inconclusive = small, poorly fitted or top-dose-only effect, or another doubt; inactive = no such curve, though single readings can be large; an effect the other way counts as inactive or inconclusive.

How the values were obtained:
[1] = qHTS for Inhibitors of Plasmodium falciparum (DD2) proliferation (AID 504314); note: potency is the fitted concentration of half-maximal effect;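 for activity, negative = inhibition: parasite DNA measured by SYBR Green fluorescence after red cell lysis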
Summary of the method: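 Quantitative HTS growth inhibition: SYBR Green I binding to parasite DNA after 72 h drug exposure of infected erythrocytes (0.3% parasitemia, 2.5% hematocrit). Signals normalized per plate to inhibitor and vehicle wells.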

[2] = qHTS for Inhibitors of Plasmodium falciparum (GB4) proliferation (AID 504315); note: nearly all actives have a fitted effect of over 50% in size; note: potency is the fitted concentration of half-maximal effect
Summary of the method: (§1)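 Erythrocytes infected with P. falciparum line (0.3% parasitemia, 2.5% hematocrit final) incubated with compounds 72 h at 37 °C, 5% CO2; SYBR Green lysis buffer added, fluorescence read next day. Normalized to 0.29 uM artemisinin and DMSO.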

[3] = qHTS for Inhibitors of Plasmodium falciparum (7G8) proliferation (AID 504316); note: nearly all actives have a fitted effect of over 65% in size; note: potency is the fitted concentration of half-maximal effect
Summary of the method: as §1

[4] = target: Atrial natriuretic peptide receptor 1 (Homo sapiens) (UniProt P16066); assay: Natriuretic polypeptide receptor (hNpr1) antagonism - Pilot CMLD screen (AID 1347052; calls by dose curve;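 note: cGMP level read as GloSensor luciferase luminescence after agonist stimulation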; note: potency is the fitted concentration of half-maximal effect)
Chain of Atrial natriuretic peptide receptor 1 (Homo sapiens) (P16066 whole entry, looked up): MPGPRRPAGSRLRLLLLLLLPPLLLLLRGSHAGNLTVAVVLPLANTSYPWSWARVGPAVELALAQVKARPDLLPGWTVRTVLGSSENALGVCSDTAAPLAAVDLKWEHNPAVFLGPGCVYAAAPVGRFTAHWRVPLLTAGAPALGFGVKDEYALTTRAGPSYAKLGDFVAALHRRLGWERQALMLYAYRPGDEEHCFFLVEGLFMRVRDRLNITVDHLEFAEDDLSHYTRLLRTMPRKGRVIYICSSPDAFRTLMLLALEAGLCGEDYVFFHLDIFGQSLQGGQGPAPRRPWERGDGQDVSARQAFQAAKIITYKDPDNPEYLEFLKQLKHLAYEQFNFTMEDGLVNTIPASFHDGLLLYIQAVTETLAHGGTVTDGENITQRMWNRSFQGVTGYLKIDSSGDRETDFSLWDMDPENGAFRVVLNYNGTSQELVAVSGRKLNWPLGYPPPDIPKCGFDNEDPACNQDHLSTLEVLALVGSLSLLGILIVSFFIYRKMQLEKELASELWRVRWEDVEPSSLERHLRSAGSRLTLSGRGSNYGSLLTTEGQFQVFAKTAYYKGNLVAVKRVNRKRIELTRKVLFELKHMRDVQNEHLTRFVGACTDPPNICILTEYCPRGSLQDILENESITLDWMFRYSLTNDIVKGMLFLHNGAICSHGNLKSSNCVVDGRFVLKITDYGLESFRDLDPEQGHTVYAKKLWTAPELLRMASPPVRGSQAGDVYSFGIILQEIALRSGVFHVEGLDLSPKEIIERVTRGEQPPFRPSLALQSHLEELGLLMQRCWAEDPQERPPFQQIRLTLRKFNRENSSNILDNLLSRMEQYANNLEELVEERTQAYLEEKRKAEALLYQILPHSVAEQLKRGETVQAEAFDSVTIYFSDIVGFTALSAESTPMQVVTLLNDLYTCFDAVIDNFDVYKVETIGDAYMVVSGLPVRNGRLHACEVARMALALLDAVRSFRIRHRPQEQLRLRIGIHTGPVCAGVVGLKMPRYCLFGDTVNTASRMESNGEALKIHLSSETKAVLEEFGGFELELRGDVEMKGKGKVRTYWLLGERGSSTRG

[5] = qHTS for Inhibitors of Plasmodium falciparum (HB3) proliferation (AID 504318); note: nearly all actives have a fitted effect of over 60% in size
Summary of the method: as §1

[6] = qHTS for Inhibitors of Plasmodium falciparum (CP250) proliferation (AID 504320)
Summary of the method: as §1

[7] = target: Tyrosyl-DNA phosphodiesterase 1 (Homo sapiens) (UniProt Q9NUW8); assay: Confirmation Assay for Inhibitors of Tyrosyl-DNA Phosphodiesterase (TDP1) (AID 489007); conditions: recombinant human TDP1 enzymatic activity, dose-response; note: potency is the fitted concentration of half-maximal effect; nearly all actives have a fitted effect of over 40% in size
Chain of Tyrosyl-DNA phosphodiesterase 1 (Homo sapiens) (Q9NUW8 whole entry, looked up): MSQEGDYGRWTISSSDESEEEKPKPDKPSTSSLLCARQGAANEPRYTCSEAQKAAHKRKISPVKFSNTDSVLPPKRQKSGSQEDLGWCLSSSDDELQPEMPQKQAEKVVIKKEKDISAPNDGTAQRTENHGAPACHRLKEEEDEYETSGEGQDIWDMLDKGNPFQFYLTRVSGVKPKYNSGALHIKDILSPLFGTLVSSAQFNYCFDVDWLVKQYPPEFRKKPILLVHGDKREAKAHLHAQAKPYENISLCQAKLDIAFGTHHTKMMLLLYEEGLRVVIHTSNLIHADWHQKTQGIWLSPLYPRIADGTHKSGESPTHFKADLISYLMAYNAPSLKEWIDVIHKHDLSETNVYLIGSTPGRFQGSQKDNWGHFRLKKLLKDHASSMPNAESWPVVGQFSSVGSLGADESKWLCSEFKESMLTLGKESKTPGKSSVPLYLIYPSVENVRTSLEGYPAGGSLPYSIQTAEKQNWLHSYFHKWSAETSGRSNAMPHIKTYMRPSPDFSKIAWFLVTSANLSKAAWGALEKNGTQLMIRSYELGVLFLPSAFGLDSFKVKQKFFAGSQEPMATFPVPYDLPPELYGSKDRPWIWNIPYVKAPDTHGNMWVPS
Summary of the method: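 Tdp1 1 nM + cpd, 15 min RT; add biotin/phosphotyrosine-FITC oligo 15 nM, 5 min RT; add AS donor/acceptor beads 10 ug/ml, 10 min RT; read AlphaScreen. No-enzyme wells = max signal.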

[8] = target: Vitamin D3 receptor (Homo sapiens) (UniProt P11473); assay: qHTS for Inhibitors of the vitamin D receptor (VDR): Hit Validation in Primary Screen (AID 602199); conditions: VDR-coactivator inhibition assay, qHTS confirmation; note: potency is the fitted concentration of half-maximal effect
Chain of Vitamin D3 receptor (Homo sapiens) (P11473 whole entry, looked up): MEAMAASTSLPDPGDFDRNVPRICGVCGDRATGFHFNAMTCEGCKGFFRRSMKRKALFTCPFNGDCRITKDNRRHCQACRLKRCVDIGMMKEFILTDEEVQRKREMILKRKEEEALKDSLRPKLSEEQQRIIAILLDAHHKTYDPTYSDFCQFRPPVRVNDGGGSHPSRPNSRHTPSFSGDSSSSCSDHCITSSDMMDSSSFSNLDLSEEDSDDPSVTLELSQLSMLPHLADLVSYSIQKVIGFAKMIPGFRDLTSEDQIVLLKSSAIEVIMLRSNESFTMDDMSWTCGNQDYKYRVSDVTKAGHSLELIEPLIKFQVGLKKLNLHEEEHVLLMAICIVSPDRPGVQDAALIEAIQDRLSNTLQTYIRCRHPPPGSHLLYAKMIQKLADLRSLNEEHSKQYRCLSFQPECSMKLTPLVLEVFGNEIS
Summary of the method: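 With 800 nM VDR and 5 uM LG19078 agonist present, compounds were incubated 2 h at ambient temperature with Alexa 647-labelled SRC2-3. Displacement was read as polarization at 620/688 nm.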

Compound: CC1(OC(=O)C2CCCC2)C(=O)C=C2C=C(c3ccsc3)N(c3cccc(C#N)c3)C=C2C1=O (stereo not given)
- Potency [1]: inactive
- Potency [2]: inactive
- Potency [3]: inactive
- Potency [4]: 2660 nM (active)

Compound: COc1ccc2c(c1)O[C@@H](c1ccc3c(c1)OCO3)[C@H](OC(=O)Nc1ccc(C)c(Br)c1)C2=O
- Potency [1]: inactive
- Potency [2]: inactive
- Potency [4]: inactive

Compound: CCOC(=O)CN1C(=O)[C@@]2(CC(C)=CC[C@@H](COc3ccccc3)O2)c2c(Br)cccc21
- Potency [4]: inactive

Compound: CC(=O)OC[C@H]1O[C@H](C#Cc2ccccc2Cl)C=C[C@H]1OC(C)=O
- Potency [1]: inactive
- Potency [2]: inactive
- Potency [3]: inactive
- Potency [4]: inactive

Compound: C[C@@H]1CC[C@H]2C(=O)O[C@@H](COc3ccc(C(C)(C)C)cc3)CN2[C@H]1c1ccc(Br)cc1
- Potency [1]: inactive
- Potency [4]: inactive

Compound: CC(=O)[C@@H]1[C@@H](C)N(Cc2ccccc2)C(=O)N[C@H]1c1ccccc1
- Potency [1]: inactive
- Potency [2]: inactive
- Potency [4]: inactive

Compound: C#CCCCON=C1C[C@@H](O)[C@H](O)[C@H]2[C@@H]3C(=O)N(C[C@@H]4CCCO4)C(=O)[C@@H]3CC[C@@H]12
- Potency [1]: inactive
- Potency [2]: inactive
- Potency [3]: inactive
- Potency [4]: inactive

Compound: COc1ccc(-c2nc3c(c4c2C[C@H](c2ccccc2)OC4)CN(C(=O)c2cc(I)ccc2F)CC3)c(C)c1
- Potency [4]: inactive

Compound: CCN(CC)CCCN=C1NC(c2cccc(F)c2)C(C(=O)OC)=C(C)N1Cc1ccccc1 (stereo not given)
- Potency [1]: inactive
- Potency [2]: inactive
- Potency [4]: inactive

Compound: COc1cccc([C@@H]2Oc3ccc(OC)cc3C(=O)[C@@H]2OC(=O)N[C@H]2CCCc3ccccc32)c1
- Potency [1]: inactive
- Potency [4]: inactive

Compound: C=CCOC(=O)N[C@H](c1ccc(-c2ccccc2)cc1)[C@H](C)C=CCC(=O)OC
- Potency [1]: inactive
- Potency [2]: inactive
- Potency [4]: inactive

Compound: COc1ccc(C=CNC(=O)c2ccc(OC)cc2)cc1
- Potency [1]: inactive
- Potency [2]: inactive
- Potency [4]: inactive

Compound: C=C(C(C)=O)C(O)c1ccc(C(F)(F)F)cc1 (stereo not given)
- Potency [1]: inactive
- Potency [2]: inactive
- Potency [4]: inactive

Compound: O[C@H](CC#CCOc1ccccc1)COCc1ccccc1
- Potency [1]: inactive
- Potency [2]: inactive
- Potency [4]: inactive

Compound: Cc1ccccc1Nc1oc(-c2ccccc2)nc1-c1cccc2ccccc12
- Potency [4]: inactive

Compound: CCCCc1cc2c(cn1)C(=O)C(C)(OC(C)=O)C(=O)C2 (stereo not given)
- Potency [1]: 1690 nM (active)
- activity, negative = inhibition [1]: -3.91% [at 1.12 µM]
- Potency [2]: 1690 nM (active)
- Potency [3]: 2.13 µM (active) and 1.69 µM (active)
- Potency [5]: inactive
- Potency [6]: inactive
- Potency [4]: inactive

Compound: C[C@H](NC(=O)N1CCc2nc(COc3ccccc3)c3c(c2C1)CO[C@@H](C)C3)c1ccccc1
- activity, negative = inhibition [1]: -0.0576% [at 1.12 µM]
- Potency [2]: inactive
- Potency [4]: inactive

Compound: C#CCCCON=C1C[C@@H](O)[C@H](O)[C@H]2[C@@H]3C(=O)N(C[C@@H]4CCCO4)C(=O)[C@@H]3CC[C@H]12
- Potency [1]: inactive
- Potency [2]: inactive
- Potency [3]: inactive
- Potency [4]: inactive

Compound: CCCCCCc1cc2cc(OC)c(OC)cc2c2c(C(=O)OC)c(C(=O)OC)c(C(=O)OC)n12
- Potency [4]: inactive

Compound: C=CCOC(=O)C(C(C)=O)[C@@H](NC(=O)OC)c1ccc2ccccc2c1 (stereo not given in full)
- Potency [1]: inactive
- Potency [2]: inactive
- Potency [3]: inactive
- Potency [4]: inactive

Compound: COC(=O)NC(c1ccccc1)c1c[nH]c2ccccc12 (stereo not given)
- Potency [1]: inactive
- Potency [2]: inactive
- Potency [3]: inactive
- Potency [4]: inactive

Compound: COC1=C[C@@H](C(=O)N[C@H]2CCCC[C@H]2NC(C)=O)[C@@H](C)[C@H](c2ccccc2)CC1=O
- Potency [1]: inactive
- Potency [2]: inactive
- Potency [4]: inactive

Compound: CC(CCN1CCCc2nc(C)c(C)cc21)=NOC[C@@H](C)[C@H](OCc1ccccc1)C(C)C
- Potency [1]: inactive
- Potency [2]: inactive
- Potency [4]: inactive

Compound: CCOC(=O)C1=NO[C@@]2(C=C(Br)C(=O)[C@H]3O[C@H]32)C1
- Potency [7]: 11200 nM (active)
- Potency [6]: inactive
- Potency [8]: 12600 nM (active)
- Potency [4]: inactive

Compound: Cc1cc(C)c2c(c1)CO[C@H]([C@H](O)CO)[C@H]2C=Cc1ccccc1
- Potency [1]: inactive
- Potency [2]: inactive
- Potency [4]: inactive

Compound: CC(=O)OC[C@H]1O[C@H](CCON=C(C)CCN2CCCc3nc(C)c(C)cc32)C=C[C@H]1OC(C)=O
- Potency [1]: inactive
- Potency [2]: inactive
- Potency [4]: inactive

Compound: CCO[C@H](c1cc(OC)cc([N+](=O)[O-])c1OC)[C@H](C)[C@@H](OC)[C@H](C)C=CCC(=O)OC
- Potency [1]: inactive
- Potency [4]: inactive

Compound: CC[C@@]12C=C(C=Cc3ccccc3)[C@](CC)(C1)[C@H](c1ccccc1)CC2=O
- Potency [4]: inactive

Compound: COC(=O)C1=C(C(=O)OC)[C@@H]2N(Cc3ccccc3)c3ccccc3[C@@]23C[C@@H](C(=O)OC)N(C(=O)Nc2ccccc2F)C3=N1
- Potency [1]: inactive
- Potency [2]: inactive
- Potency [3]: inactive
- Potency [4]: 3350 nM (active)

Compound: CCOC(=O)CN1C(=O)[C@@]2(CC(C)=C[C@@H](COCc3ccccc3)O2)c2ccccc21
- Potency [1]: inactive
- Potency [2]: inactive
- Potency [3]: inactive
- Potency [5]: inactive
- Potency [4]: inactive

Compound: CCOC(=O)NN=C1C[C@@H](O)[C@@H](O)[C@@H]2[C@H]3C(=O)N(Cc4ccccc4)C(=O)[C@@H]3CC[C@@H]12
- Potency [1]: inactive
- Potency [2]: inactive
- Potency [3]: inactive
- Potency [5]: inactive
- Potency [4]: inactive

Compound: CCCCc1nc2c(c3c1C[C@H](C)OC3)CN(C(=O)c1ccco1)CC2
- activity, negative = inhibition [1]: -0.515% [at 1.12 µM]
- Potency [2]: inactive
- Potency [3]: inactive
- Potency [5]: inactive
- Potency [4]: inactive

Compound: CC(=O)OC[C@H]1O[C@@H](ON=C2C[C@@H](O)[C@@H](O)[C@@H]3[C@H]4C(=O)N(Cc5ccccc5)C(=O)[C@@H]4CC[C@@H]23)[C@H](OC(C)=O)[C@@H](OC(C)=O)[C@H]1OC(C)=O
- Potency [1]: inactive
- Potency [2]: inactive
- Potency [3]: inactive
- Potency [5]: inactive
- Potency [4]: inactive

Compound: C#CCCOC(=O)N1C2=NC(C(=O)OC)=C(C(=O)OC)[C@@H]3Nc4ccccc4[C@]23C[C@H]1C(=O)OC
- Potency [1]: inactive
- Potency [2]: inactive
- Potency [3]: inactive
- Potency [5]: inactive
- Potency [4]: inactive

Compound: COc1ccc(-c2nc(-c3ccccc3)c(NC(C)C)o2)cc1
- Potency [1]: 1690 nM (active)
- Potency [2]: 1510 nM (active)
- Potency [3]: 1.51 µM (active)
- Potency [4]: inactive
